Results filed as inconclusive are left out. Active and inactive are the calls of the source. Unless noted, the call rests on the fitted dose curve; in most records, active means well fitted curve in the direction sought with a large enough effect; inconclusive means small, poorly fitted or top-dose-only effect, or another doubt; inactive means no such curve, though single readings can be large; an effect the other way counts as inactive or inconclusive.
Legend:
[1] = target: Aldehyde dehydrogenase, mitochondrial (Homo sapiens) (UniProt P05091); assay: qHTS for Inhibitors of the Aldehyde Dehydrogenase Family (ALDH2) Validation screens (AID 2061302; active means well fitted inhibition curve with a large enough effect; title and protocol of this record describe different tests;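 further: plate controls were DMSO vehicle for no effect and maximal DPI positive control response for full effect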)
[2] = target: Retinaldehyde dehydrogenase 3 (Homo sapiens) (UniProt P47895); assay: qHTS for Inhibitors of the Aldehyde Dehydrogenase Family (ALDH1A3) Primary screen (AID 2061315);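 further: plate controls were DMSO vehicle for no effect and reference inhibitor for full effect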
[3] = BET inhibitor-based combinations targeting novel dependencies in MECOM-rearranged (r) AML: SET-2 cell line (AID 2202231); settings: SET-2 AML cells viability, CellTiter-Glo luminescence, 48 h; viability: hits give low values, concentration not given here; further: nearly all actives have a fitted effect of over 35% in size; further: potency means the concentration at half of the fitted maximal effect;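 on viability: plate controls were DMSO treated cells for no effect and wells without cells for full effect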
Summary of the method: (§1)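 Here, 11-point titrations of each agent were applied to 500 seeded cells and incubated 48 hr; CellTiter-Glo signal, scaled against DMSO and empty wells, was integrated as AUC, then Z-scored within the individual line.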

[4] = BET inhibitor-based combinations targeting novel dependencies in MECOM-rearranged (r) AML: OCI-AML3 cell line (AID 2202232); settings: Potency: OCI-AML3 viability; further: nearly all actives have a fitted effect of over 35% in size; further: potency means the concentration at half of the fitted maximal effect
Summary of the method: as §1

[5] = BET inhibitor-based combinations targeting novel dependencies in MECOM-rearranged (r) AML: MV-4-11 cell line (AID 2202233); further: nearly all actives have a fitted effect of over 45% in size; further: potency means the concentration at half of the fitted maximal effect
Summary of the method: (§2)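 Normalized to DMSO and empty-well controls, the luminescence data from CellTiter-Glo after 48 hr drug exposure were fitted across 11 concentrations. Reported metrics are area under the dose-response curve and its Z-transformed form.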

[6] = BET inhibitor-based combinations targeting novel dependencies in MECOM-rearranged (r) AML: HNT-34 cell line (AID 2202234); further: nearly all actives have a fitted effect of over 35% in size; further: potency means the concentration at half of the fitted maximal effect
Summary of the method: as §2

[7] = BET inhibitor-based combinations targeting novel dependencies in MECOM-rearranged (r) AML: UCSD-AML1 cell line (AID 2202235); further: nearly all actives have a fitted effect of over 40% in size; further: potency means the concentration at half of the fitted maximal effect
Summary of the method: as §2

[8] = BET inhibitor-based combinations targeting novel dependencies in MECOM-rearranged (r) AML: AML-191 cell line (AID 2202236; further: nearly all actives have a fitted effect of over 35% in size; further: potency means the concentration at half of the fitted maximal effect)
Summary of the method: as §1

[9] = BET inhibitor-based combinations targeting novel dependencies in MECOM-rearranged (r) AML: AML-194 cell line (AID 2202237; further: nearly all actives have a fitted effect of over 40% in size; further: potency means the concentration at half of the fitted maximal effect)
Summary of the method: as §1

[10] = target: Retinaldehyde dehydrogenase 3 (Homo sapiens) (UniProt P47895); assay: qHTS for Inhibitors of the Aldehyde Dehydrogenase Family (ALDH1A3) Validation screen (AID 2061312); further: on the % scale 0 is the no-effect control and ±100 the full control effect; nearly all actives have a fitted effect of over 45% in size
[11] = target: Aldehyde dehydrogenase, mitochondrial (Homo sapiens) (UniProt P05091); assay: qHTS for Inhibitors of the Aldehyde Dehydrogenase Family (ALDH2) Confirmatory screens (AID 2061303; active means well fitted inhibition curve with a large enough effect; title and protocol of this record describe different tests; further: nearly all actives have a fitted effect of over 45% in size; further: potency means the concentration at half of the fitted maximal effect)

NC[C@H](O)c1ccc(O)c(O)c1
inactive: Potency [1] | Potency [2] | viability [3] 116% | Potency [4] | Potency [5] | Potency [6] | Potency [7] | Potency [8] | Potency [9]

C=C[C@@H]1CN2CC[C@@H]1C[C@H]2[C@H](O)c1ccnc2ccc(OC)cc12
inactive: Potency [1] | Potency [10]

Cn1c(=O)c2[nH]cnc2n(C)c1=O
inactive: Potency [1] | Potency [10] | viability [3] 117% | Potency [4] | Potency [5] | Potency [6] | Potency [7] | Potency [8] | Potency [9]

CN=C(NC#N)NCCSCc1nc[nH]c1C
inactive: Potency [1] | Potency [10]

N[C@@H](Cc1c[nH]c2ccc(O)cc12)C(=O)O
inactive: Potency [1] | Potency [10] | viability [3] 98.1% | Potency [4] | Potency [5] | Potency [7] | Potency [8] | Potency [9]

O=C(O)c1cccnc1Nc1cccc(C(F)(F)F)c1
inactive: Potency [1] | Potency [10]

CN1C2CCC1CC(OC(=O)C(CO)c1ccccc1)C2 (stereo not given)
inactive: Potency [1] | Potency [10] | viability [3] 89.7% | Potency [6] | Potency [7] | Potency [8] | Potency [9]

CCCC(CCC)C(=O)O
inactive: Potency [1] | Potency [10] | viability [3] 112% | Potency [4] | Potency [5] | Potency [6] | Potency [7] | Potency [8] | Potency [9]

O=C(C1CCCCC1)N1CC(=O)N2CCc3ccccc3C2C1 (stereo not given)
inactive: Potency [1] | Potency [10] | viability [3] 120% | Potency [4] | Potency [5] | Potency [6] | Potency [7] | Potency [8] | Potency [9]

CC#C[C@]1(O)CC[C@H]2[C@@H]3CCC4=CC(=O)CCC4=C3[C@@H](c3ccc(N(C)C)cc3)C[C@@]21C
active: Potency [5] 23.5 µM | Potency [9] 18.6 µM
inactive: Potency [1] | Potency [10]

CN1Cc2c(N)cccc2C(c2ccccc2)C1 (stereo not given)
inactive: Potency [1] | Potency [10]

C[C@]12CCC(=O)C=C1CC[C@@H]1[C@@H]2[C@@H](O)C[C@@]2(C)[C@H]1CC[C@]2(O)C(=O)CO
active: Potency [8] 0.417 µM
inactive: Potency [1] | Potency [10] | viability [3] 113% | Potency [4] | Potency [5] | Potency [6] | Potency [7] | Potency [9]

CN[C@H]1CC[C@@H](c2ccc(Cl)c(Cl)c2)c2ccccc21
inactive: Potency [1] | Potency [10]
active: Potency [4] 13.2 µM | Potency [8] 18.6 µM

CC(=O)OCC(=O)[C@@]1(O)CC[C@H]2[C@@H]3CCC4=CC(=O)CC[C@]4(C)[C@H]3C(=O)C[C@@]21C
inactive: Potency [1] | Potency [10] | viability [3] 122% | Potency [4] | Potency [5] | Potency [6] | Potency [8] | Potency [9]

CCC1(C)CC(=O)NC1=O (stereo not given)
inactive: Potency [1] | Potency [10] | viability [3] 115% | Potency [4] | Potency [5] | Potency [6] | Potency [7] | Potency [8] | Potency [9]

O=c1[nH]cnc2[nH]ncc12
inactive: Potency [1] | Potency [10] | viability [3] 124% | Potency [4] | Potency [5] | Potency [7] | Potency [8] | Potency [9]
active: Potency [6] 0.0013 µM

CC(=O)OCC(CCn1cnc2cnc(N)nc21)COC(C)=O
inactive: Potency [1] | Potency [10] | Potency [4] | Potency [5] | Potency [6] | Potency [7] | Potency [8] | Potency [9]

Cn1cnc2c1c(=O)[nH]c(=O)n2C
inactive: Potency [1] | Potency [10] | Potency [4] | Potency [5] | Potency [7]

N=C(N)c1ccc(OCCCCCOc2ccc(C(=N)N)cc2)cc1 (tested in a mixture with another compound)
inactive: Potency [1] | Potency [10]

CN1CCN(C2=Nc3cc(Cl)ccc3Nc3ccccc32)CC1
inactive: Potency [1] | Potency [10] | Potency [4] | Potency [5] | Potency [9]
active: Potency [6] 20.9 µM

CCC1(c2ccccc2)C(=O)NCNC1=O
inactive: Potency [1] | Potency [10] | viability [3] 109% | Potency [4] | Potency [5] | Potency [6] | Potency [7] | Potency [8] | Potency [9]

COc1ccc2c(c1)c(CC(=O)O)c(C)n2C(=O)c1ccc(Cl)cc1
inactive: Potency [1] | Potency [10] | viability [3] 114% | Potency [5] | Potency [6] | Potency [7] | Potency [9]

COc1cc2c(cc1OC)C1CC(=O)C(CC(C)C)CN1CC2 (stereo not given)
inactive: Potency [1] | Potency [10] | viability [3] 109% | Potency [4] | Potency [6] | Potency [7] | Potency [8]

O=c1c(-c2ccc(O)cc2)coc2cc(O)ccc12
active: Potency [5] 23.5 µM | Potency [6] 16.6 µM
inactive: Potency [1] | Potency [10] | viability [3] 112% | Potency [8] | Potency [9]

N[C@@H](Cc1c[nH]c2ccccc12)C(=O)O
inactive: Potency [1] | Potency [10]

O=C(NOCC1CC1)c1cc(Br)c(F)c(F)c1Nc1ccc(I)cc1Cl
inactive: Potency [1] | Potency [10]

Nc1ccn([C@@H]2O[C@H](CO)[C@@H](O)[C@@H]2O)c(=O)n1
inactive: Potency [1] | Potency [10]

N[C@H]1CONC1=O
inactive: Potency [1] | Potency [10]

CC(C)C(=O)Nc1ccc([N+](=O)[O-])c(C(F)(F)F)c1
inactive: Potency [1] | Potency [10] | viability [3] 93.1% | Potency [6] | Potency [7] | Potency [8] | Potency [9]

C[N+](C)(C)CCO
inactive: Potency [1] | Potency [10]

C=C[C@H]1CN2CC[C@@H]1C[C@@H]2[C@@H](O)c1ccnc2ccc(OC)cc12
inactive: Potency [1] | Potency [10]

NC1CONC1=O (stereo not given)
inactive: Potency [1] | Potency [10]

Cn1c(=O)c2c(ncn2C)n(C)c1=O
inactive: Potency [1] | Potency [10] | viability [3] 97.8% | Potency [4] | Potency [5] | Potency [6] | Potency [7] | Potency [8] | Potency [9]

NC(=NCc1ccccc1)NC(=O)c1nc(Cl)c(N)nc1N
inactive: Potency [1] | Potency [10] | Potency [7]
active: Potency [5] 5.25 µM | Potency [6] 14.8 µM | Potency [8] 20.9 µM | Potency [9] 23.5 µM

N[C@@H]1CONC1=O
inactive: Potency [1] | Potency [10] | viability [3] 117% | Potency [4] | Potency [5] | Potency [6] | Potency [7] | Potency [8] | Potency [9]

OCCN(CCO)c1nc(N2CCCCC2)c2nc(N(CCO)CCO)nc(N3CCCCC3)c2n1
inactive: Potency [1] | Potency [10] | Potency [7] | Potency [9]

CC(N=C(NC#N)Nc1ccncc1)C(C)(C)C (stereo not given)
inactive: Potency [1] | Potency [10]

COc1ccc(CC(=O)NCCNC(=O)c2ccc(-c3cccc(C(F)(F)F)c3)cc2)cc1
inactive: Potency [11]

COc1cc2c(c(OC)c1OC)-c1ccc(OC)c(=O)cc1[C@@H](NC(C)=O)CC2
active: Potency [3] 0.0661 µM | Potency [4] 0.0295 µM | Potency [5] 0.0372 µM | Potency [7] 0.0417 µM | Potency [8] 0.0332 µM
inactive: Potency [1]

COc1ccc2c(c1)CCc1c(C(=O)Nc3cc(C)ccc3O)noc1-2
inactive: Potency [11]

CCOc1ccc(-c2csc(/C(C#N)=C/c3ccc(Br)cc3)n2)cc1
inactive: Potency [11]

CC(=O)[C@]1(O)Cc2c(O)c3c(c(O)c2[C@@H](O[C@H]2C[C@H](N)[C@H](O)[C@H](C)O2)C1)C(=O)c1ccccc1C3=O
active: Potency [3] 0.468 µM | Potency [4] 0.186 µM | Potency [5] 0.0661 µM | Potency [6] 0.186 µM | Potency [7] 0.148 µM | Potency [8] 0.186 µM | Potency [9] 0.235 µM
inactive: Potency [1]

CCOC(=O)Cn1c(=O)oc2cc(S(=O)(=O)N3CCN(c4cccc(Cl)c4)CC3)ccc21
inactive: Potency [11]

O=C1c2c(O)ccc(O)c2C(=O)c2c(NCCNCCO)ccc(NCCNCCO)c21
active: Potency [3] 0.742 µM | Potency [4] 0.209 µM | Potency [5] 0.0742 µM | Potency [6] 0.132 µM | Potency [7] 0.148 µM | Potency [8] 0.372 µM
inactive: Potency [1]

CCOc1ccc(-c2csc(-c3nc(-c4ccc(Br)s4)cs3)n2)cc1
inactive: Potency [11]

NCCCC(N)(C(=O)O)C(F)F (stereo not given)
inactive: Potency [1] | Potency [4] | Potency [5] | Potency [6] | Potency [7] | Potency [8]

OCc1cccc(-c2ccc3ncc(Nc4cccc(C(F)(F)F)c4)n3n2)c1
inactive: Potency [11]

Cc1cc(C(F)(F)F)nc(CNc2cc(C)nc3c(C)c(C)nn23)n1
inactive: Potency [11]

C[S+](=O)([O-])c1ccc(-c2ncc3c(n2)OCCN(Cc2ccc(F)cc2F)C3=O)cc1
active: Potency [11] 15.8 µM

N[C@@H](Cc1ccc(O)c(O)c1)C(=O)O
inactive: Potency [1] | viability [3] 105% | Potency [4] | Potency [5] | Potency [6] | Potency [8] | Potency [9]

COc1cc(NC(=O)CCS(=O)(=O)c2ccc3c(c2)n(C)c(=O)c(=O)n3C)cc(OC)c1
inactive: Potency [11]

O=c1c(-c2ccc(O)cc2)coc2cc(O[C@@H]3O[C@H](CO)[C@@H](O)[C@H](O)[C@H]3O)ccc12
active: Potency [5] 20.9 µM
inactive: Potency [1] | Potency [6]

COc1cc2nc(N3CCCN(C)CC3)nc(NC3CCN(Cc4ccccc4)CC3)c2cc1OC
active: Potency [3] 18.6 µM | Potency [4] 8.33 µM | Potency [5] 6.61 µM | Potency [6] 7.42 µM | Potency [7] 6.61 µM | Potency [8] 14.8 µM | Potency [9] 10.5 µM
inactive: Potency [1]

O=C(NCc1cccc(F)c1)c1nc2c(o1)CCN(Cc1cccc(F)c1F)CC2
active: Potency [11] 31.6 µM

COCc1cccc(-c2ccc3c(n2)c(=O)ncn3Cc2ccccc2)c1
inactive: Potency [11]

CCc1nnc(NC(=O)c2nc(SCc3ccc(F)cc3)ncc2Cl)s1
inactive: Potency [11]

CCOc1ccc(CC(=O)Nc2ccc3c(c2)N(C)C(=O)c2ccccc2S3)cc1OCC
inactive: Potency [11]

CCN1CCN(C(=O)CNC(=O)c2cccc(-c3ccsc3)c2)CC1
inactive: Potency [11]

Cc1ccc(C(=O)N2CCC(N3CCN(Cc4ccc(F)cc4)C(=O)C3=O)CC2)cc1
inactive: Potency [11]

CC(C)NC(=O)Cc1csc2nc(-c3ccccc3)cn12
inactive: Potency [11]

Cc1ccc(O)c(NC(=O)c2cc(-c3ccc(F)cc3)on2)c1
inactive: Potency [11]

O=C(Nc1cccc(-c2ccco2)c1)C1CCN(Cc2ccc(CO)o2)CC1
inactive: Potency [11]

O=C(Nc1cccc(-c2ccc(N3CCOCC3)nn2)c1)Nc1cc(F)ccc1F
inactive: Potency [11]

CCN(CC)S(=O)(=O)c1ccc2c(c1)N(CC(=O)Nc1cccc(C#N)c1)C(=O)CO2
inactive: Potency [11]

CCN1C(=O)c2ccccc2Sc2ccc(NC(=O)COc3ccc(Cl)cc3)cc21
inactive: Potency [11]

CN(C)CCOC(c1ccccc1)c1ccccc1
inactive: Potency [1] | viability [3] 105% | Potency [4] | Potency [5] | Potency [6] | Potency [7] | Potency [8] | Potency [9]

CCOc1cccn2c(=O)c(-c3cc(C)n(-c4ccc(Cl)cc4)n3)c(C)nc12
inactive: Potency [11]

Reference: PubChem BioAssay (NCATS)
